Laboratory results from PubChem BioAssay (EPA / NIEHS).
Records with an inconclusive call do not appear. Activity calls are given as the source filed them. How the source made its calls, unless noted: active means hit-call score of the fitted dose curve at least 0.9, where 1 is the maximum; inconclusive means response in the unintended direction; inactive means score below 0.9.

Tests used:
[1] = target: Glucocorticoid receptor (Homo sapiens) (UniProt P04150); experiment: ATG_GR_TRANS: Attagene TRANS-FACTORIAL HepG2 Assay for human Glucocorticoid Receptor (GR) (AID 2282978); details: HepG2 Attagene TRANS GR reporter, mRNA transcription;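 further: activators score as hits since higher reporter transcript over DMSO is fitted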
Summary of the method: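 Measurement of GAL4-UAS-driven reporter mRNA in human HepG2 liver cells 24 h post-dosing, using RT-PCR with fluorescent labelling and capillary electrophoresis; the transfected constructs report exogenous NR-GAL4 chimera activity, fitted upward against DMSO.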

[2] = target: Oxysterols receptor LXR-alpha (Homo sapiens) (UniProt Q13133); experiment: ATG_LXRa_TRANS: Attagene TRANS-FACTORIAL HepG2 Assay for human Liver X Receptor alpha (LXRa) (AID 2282980); details: HepG2 Attagene TRANS reporter, LXRa transactivation
Summary of the method: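 Transfect HepG2 with GAL4-UAS multiplex reporter constructs (TRANS format, chimeric receptor-GAL4); treat 24 h; extract RNA, reverse-transcribe, PCR-amplify, FAM-label, HpaI-digest; resolve fragments by capillary electrophoresis. Upward response vs DMSO.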

[3] = target: Oxysterols receptor LXR-beta (Homo sapiens) (UniProt P55055); experiment: ATG_LXRb_TRANS: Attagene TRANS-FACTORIAL HepG2 Assay for human Liver X Receptor beta (LXRb) (AID 2282981); details: HepG2 Attagene TRANS GAL4-LXRb reporter, mRNA
Summary of the method: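 Multiplexed reporter assay, HepG2, 24 h dosing. Fluorescence of labelled RT-PCR products after capillary electrophoresis gives transcript level; positive fitting direction relative to DMSO.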

[4] = target: Hepatocyte nuclear factor 4-alpha (Homo sapiens) (UniProt P41235); experiment: ATG_HNF4a_TRANS: Attagene TRANS-FACTORIAL HepG2 Assay for human Hepatocyte Nuclear Factor 4 alpha (HNF4a) (AID 2282982); details: HepG2 HNF4a transactivation reporter, mRNA readout
Summary of the method: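 Endpoint reflects transcriptional activation of a GAL4-UAS reporter by an HNF4a-GAL4 chimera in transfected HepG2 cells, 24 h post-dosing. Fluorescence from RT-PCR products separated by capillary electrophoresis; DMSO baseline.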

[5] = ATG_M_32_TRANS: Attagene TRANS-FACTORIAL HepG2 Assay for M32 Transcription Factor (Internal Marker) (AID 2282984); details: HepG2 Attagene TRANS M32 internal marker reporter;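 further: transcript level of a background control reporter unit measured by RT-PCR and capillary electrophoresis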
Summary of the method: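 Internal-marker readout from a multiplexed transcription reporter panel. HepG2 cells were transfected with GAL4-UAS reporter units, treated 24 hours, and reporter transcript levels determined by fluorescence after RT-PCR and capillary separation.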

[6] = target: Nuclear receptor subfamily 4 group A member 2 (Homo sapiens) (UniProt P43354); experiment: ATG_NURR1_TRANS: Attagene TRANS-FACTORIAL HepG2 Assay for human Nuclear Receptor Related Protein 1 (NURR1) (AID 2282985); details: HepG2 Attagene TRANS reporter, mRNA readout
Summary of the method: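 Endpoint: reporter mRNA increase relative to DMSO. HepG2 cells transfected with reporter units, treated 24 h; RNA processed by RT-PCR, labelling, HpaI digestion and capillary electrophoresis.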

[7] = target: Transcriptional activator Myb (Homo sapiens) (UniProt P10242); experiment: ATG_Myb_CIS: Attagene CIS-FACTORIAL HepG2 Assay for human Myeloblastosis (Myb) Proto-Oncogene Transcription Factor (AID 2282986; active means hit-call score of the fitted dose curve at least 0.9, where 1 is the maximum; inactive means score below 0.9); details: HepG2 Attagene CIS-FACTORIAL Myb reporter transcription; actives raise or lower the signal
Summary of the method: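 Fluorescence signals from capillary electrophoresis of RT-PCR-amplified reporter cDNA give the read-out. Cells: HepG2 transfected with multiple cis-regulated reporter units. Exposure lasts 24 hours; DMSO defines baseline for gain or loss of signal.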

[8] = target: Nuclear respiratory factor 1 (Homo sapiens) (UniProt Q16656); experiment: ATG_NRF1_CIS: Attagene CIS-FACTORIAL HepG2 Assay for human Nuclear Respiratory Factor 1 (NRF1) Orphan Gene (AID 2282987; active means hit-call score of the fitted dose curve at least 0.9, where 1 is the maximum; inactive means score below 0.9); details: HepG2 NRF1 cis-element reporter, Attagene multiplex; actives raise or lower the signal
Summary of the method: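 Transcriptional reporter readout, one component of a 52-endpoint multiplexed HepG2 panel. Exposure 24 h; mRNA detected via RT-PCR and fluorescent capillary electrophoresis; fitting in both directions against DMSO.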

[9] = ATG_M_06_TRANS: Attagene TRANS-FACTORIAL HepG2 Assay for M06 Transcription Factor (Internal Marker) (AID 2282983); details: HepG2 Attagene TRANS M06 internal marker reporter
Summary of the method: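 Background control endpoint: reporter mRNA from transiently transfected HepG2 after 24 h dosing, detected by RT-PCR with capillary electrophoresis fluorescence. Analysed for gain versus DMSO.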

Measured: AC50

Sequence of Nuclear respiratory factor 1 (Homo sapiens) (Q16656 whole entry, looked up): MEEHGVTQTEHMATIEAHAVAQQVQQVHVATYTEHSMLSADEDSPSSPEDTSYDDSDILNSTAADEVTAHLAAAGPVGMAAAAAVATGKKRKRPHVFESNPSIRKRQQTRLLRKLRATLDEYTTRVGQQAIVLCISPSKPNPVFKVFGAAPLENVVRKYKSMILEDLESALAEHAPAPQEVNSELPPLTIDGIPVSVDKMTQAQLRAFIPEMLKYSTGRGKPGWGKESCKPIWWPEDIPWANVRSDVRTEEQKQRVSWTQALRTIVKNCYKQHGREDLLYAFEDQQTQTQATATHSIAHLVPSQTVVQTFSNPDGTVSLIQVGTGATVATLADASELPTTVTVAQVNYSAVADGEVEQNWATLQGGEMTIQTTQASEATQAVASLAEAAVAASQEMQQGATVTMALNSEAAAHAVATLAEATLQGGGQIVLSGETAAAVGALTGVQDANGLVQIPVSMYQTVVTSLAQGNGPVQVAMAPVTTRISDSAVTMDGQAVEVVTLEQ
Sequence of Nuclear receptor subfamily 4 group A member 2 (Homo sapiens) (P43354 whole entry, looked up): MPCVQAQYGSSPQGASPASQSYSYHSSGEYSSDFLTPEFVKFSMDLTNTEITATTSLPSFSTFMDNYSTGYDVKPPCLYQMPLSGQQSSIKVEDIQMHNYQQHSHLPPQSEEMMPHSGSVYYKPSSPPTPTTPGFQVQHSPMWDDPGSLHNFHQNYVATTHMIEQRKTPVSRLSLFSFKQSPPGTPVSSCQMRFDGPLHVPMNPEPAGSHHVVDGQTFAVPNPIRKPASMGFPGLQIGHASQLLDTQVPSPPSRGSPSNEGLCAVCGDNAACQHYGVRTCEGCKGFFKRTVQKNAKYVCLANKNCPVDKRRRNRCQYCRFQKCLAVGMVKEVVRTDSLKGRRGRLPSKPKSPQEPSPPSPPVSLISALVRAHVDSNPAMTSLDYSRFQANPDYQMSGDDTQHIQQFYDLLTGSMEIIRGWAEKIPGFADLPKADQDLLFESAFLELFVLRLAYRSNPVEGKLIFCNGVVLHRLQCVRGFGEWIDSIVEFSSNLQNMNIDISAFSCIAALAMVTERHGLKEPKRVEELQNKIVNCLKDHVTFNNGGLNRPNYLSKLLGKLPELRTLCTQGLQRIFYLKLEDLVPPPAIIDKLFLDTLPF
Sequence of Transcriptional activator Myb (Homo sapiens) (P10242 whole entry, looked up): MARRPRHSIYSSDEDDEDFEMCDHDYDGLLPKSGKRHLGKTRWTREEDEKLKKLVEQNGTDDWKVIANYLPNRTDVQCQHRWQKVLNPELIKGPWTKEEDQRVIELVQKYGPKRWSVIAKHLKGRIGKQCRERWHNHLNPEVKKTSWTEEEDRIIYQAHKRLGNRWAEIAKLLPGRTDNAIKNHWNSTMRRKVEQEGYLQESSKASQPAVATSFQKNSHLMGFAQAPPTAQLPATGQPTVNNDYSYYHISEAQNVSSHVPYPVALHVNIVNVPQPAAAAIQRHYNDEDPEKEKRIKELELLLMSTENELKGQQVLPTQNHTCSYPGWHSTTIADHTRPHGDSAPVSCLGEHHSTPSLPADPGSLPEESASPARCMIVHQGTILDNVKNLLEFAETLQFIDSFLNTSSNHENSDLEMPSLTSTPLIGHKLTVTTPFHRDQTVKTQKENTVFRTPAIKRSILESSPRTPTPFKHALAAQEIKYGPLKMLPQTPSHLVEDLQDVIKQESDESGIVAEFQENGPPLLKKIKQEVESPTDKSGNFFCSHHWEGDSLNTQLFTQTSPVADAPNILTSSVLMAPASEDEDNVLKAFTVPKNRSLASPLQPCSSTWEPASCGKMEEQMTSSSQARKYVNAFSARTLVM
Sequence of Oxysterols receptor LXR-beta (Homo sapiens) (P55055 whole entry, looked up, the tested form may be a part): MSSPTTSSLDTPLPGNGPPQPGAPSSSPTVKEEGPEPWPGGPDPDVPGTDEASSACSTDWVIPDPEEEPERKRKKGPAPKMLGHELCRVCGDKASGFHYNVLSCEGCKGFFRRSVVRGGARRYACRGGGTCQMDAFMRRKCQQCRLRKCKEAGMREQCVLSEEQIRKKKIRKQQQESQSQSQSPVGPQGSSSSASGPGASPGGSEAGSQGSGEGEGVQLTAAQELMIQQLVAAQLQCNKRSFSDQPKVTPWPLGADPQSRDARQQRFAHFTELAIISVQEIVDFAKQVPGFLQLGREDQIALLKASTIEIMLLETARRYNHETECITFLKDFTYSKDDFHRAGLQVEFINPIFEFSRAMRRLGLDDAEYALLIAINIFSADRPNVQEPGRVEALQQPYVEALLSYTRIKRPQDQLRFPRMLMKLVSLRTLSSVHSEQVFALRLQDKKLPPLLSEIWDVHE
Sequence of Glucocorticoid receptor (Homo sapiens) (P04150 whole entry, looked up, the tested form may be a part): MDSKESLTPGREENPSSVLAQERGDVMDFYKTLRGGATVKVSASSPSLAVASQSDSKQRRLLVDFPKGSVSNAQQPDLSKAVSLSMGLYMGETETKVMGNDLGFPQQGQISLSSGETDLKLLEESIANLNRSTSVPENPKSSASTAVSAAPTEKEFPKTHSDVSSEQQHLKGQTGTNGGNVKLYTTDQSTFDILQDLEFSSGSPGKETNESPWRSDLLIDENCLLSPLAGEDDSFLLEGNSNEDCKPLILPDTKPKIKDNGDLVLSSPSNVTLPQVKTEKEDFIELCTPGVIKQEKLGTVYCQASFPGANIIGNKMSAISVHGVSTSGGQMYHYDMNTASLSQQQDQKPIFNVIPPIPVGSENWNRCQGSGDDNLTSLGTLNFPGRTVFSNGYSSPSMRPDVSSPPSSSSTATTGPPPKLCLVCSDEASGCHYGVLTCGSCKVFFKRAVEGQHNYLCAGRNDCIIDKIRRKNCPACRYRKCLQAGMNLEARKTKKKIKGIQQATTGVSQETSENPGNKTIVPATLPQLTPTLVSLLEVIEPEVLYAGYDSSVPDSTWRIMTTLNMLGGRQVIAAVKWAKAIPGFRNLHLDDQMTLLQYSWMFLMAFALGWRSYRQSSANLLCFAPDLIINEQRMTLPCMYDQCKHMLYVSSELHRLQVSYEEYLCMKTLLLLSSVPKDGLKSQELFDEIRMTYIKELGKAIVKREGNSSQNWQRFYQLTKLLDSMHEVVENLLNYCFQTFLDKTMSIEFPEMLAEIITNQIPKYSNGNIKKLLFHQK
Sequence of Hepatocyte nuclear factor 4-alpha (Homo sapiens) (P41235 whole entry, looked up, the tested form may be a part): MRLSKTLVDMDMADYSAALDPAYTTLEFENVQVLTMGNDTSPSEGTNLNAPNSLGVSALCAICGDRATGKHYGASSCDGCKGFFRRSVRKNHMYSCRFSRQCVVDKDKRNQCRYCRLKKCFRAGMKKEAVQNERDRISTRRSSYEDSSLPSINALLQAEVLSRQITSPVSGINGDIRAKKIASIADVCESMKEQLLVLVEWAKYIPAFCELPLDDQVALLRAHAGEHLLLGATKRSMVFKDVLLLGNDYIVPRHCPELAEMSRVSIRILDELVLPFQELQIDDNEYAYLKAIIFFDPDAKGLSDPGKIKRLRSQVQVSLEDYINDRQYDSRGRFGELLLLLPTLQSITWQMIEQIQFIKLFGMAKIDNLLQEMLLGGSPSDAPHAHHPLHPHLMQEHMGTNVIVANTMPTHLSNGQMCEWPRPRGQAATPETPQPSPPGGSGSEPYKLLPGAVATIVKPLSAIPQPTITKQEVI
Sequence of Oxysterols receptor LXR-alpha (Homo sapiens) (Q13133 whole entry, looked up, the tested form may be a part): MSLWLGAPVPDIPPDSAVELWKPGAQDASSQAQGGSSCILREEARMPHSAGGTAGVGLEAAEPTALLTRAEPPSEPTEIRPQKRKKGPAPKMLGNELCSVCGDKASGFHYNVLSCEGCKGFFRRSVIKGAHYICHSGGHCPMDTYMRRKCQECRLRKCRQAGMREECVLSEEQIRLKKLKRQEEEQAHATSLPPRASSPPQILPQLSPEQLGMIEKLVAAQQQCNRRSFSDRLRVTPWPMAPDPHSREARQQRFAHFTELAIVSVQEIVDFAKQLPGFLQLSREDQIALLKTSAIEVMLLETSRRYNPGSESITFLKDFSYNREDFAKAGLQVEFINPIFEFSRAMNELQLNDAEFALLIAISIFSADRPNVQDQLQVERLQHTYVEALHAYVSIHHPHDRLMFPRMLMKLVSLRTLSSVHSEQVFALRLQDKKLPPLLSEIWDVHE

CCCOC(=O)CCCCC(=O)OCCC
not listed: [9]
inactive: all other assays above

CCCCCCCOC(=O)CCC
not listed: [4] | [5] | [7]
inactive: all other assays above

C=CC(C)(CCC=C(C)C)OC(=O)CC(C)C (stereo not given)
not listed: [4] | [7] | [9]
inactive: all other assays above

COc1ccc(-c2coc3cc(O)ccc3c2=O)cc1
inactive: all assays above

C=C(C)c1cccc(C(C)(C)N=C=O)c1
not listed: [6] | [8]
inactive: all other assays above

O=C(c1ccccc1)c1ccc(O)c(O)c1O
not listed: [4] | [7]
inactive: all other assays above

O=C(O)CCCC[C@@H]1SC[C@@H]2NC(=O)N[C@@H]21
not listed: [4] | [6] | [9]
inactive: all other assays above

Nc1ccc(N=Nc2ccccc2)c(N)n1
not listed: [9]
inactive: all other assays above

O=c1cc(-c2ccccc2)oc2ccccc12
not listed: [5]
inactive: all other assays above

O=C1CCCN1CCO
not listed: [4] | [5] | [9]
inactive: all other assays above

CC(=O)[C@H]1[C@H](C#N)C[C@H]2[C@@H]3CC=C4C[C@@H](O)CC[C@]4(C)[C@H]3CC[C@@]21C
not listed: [4] | [5]
inactive: all other assays above

CCOC(=O)Cc1cccc2ccccc12
not listed: [4] | [6] | [9]
inactive: all other assays above

CCCCC/C=C\CCC=O
not listed: [4] | [8] | [9]
inactive: all other assays above

c1ccc(-c2ccccn2)nc1
not listed: [5]
inactive: all other assays above

O=C1c2ccccc2C(=O)C1c1nc2ccccc2c(Br)c1O
not listed: [4] | [9]
inactive: all other assays above

O=c1[nH]nc(-c2ccc([N+](=O)[O-])o2)o1
not listed: [6]
inactive: all other assays above

CCCCCCCCCCCCCCCC(=O)OCC
not listed: [4] | [9]
inactive: all other assays above

CC(=O)OCC(=O)[C@@]12N=C(C)O[C@@H]1C[C@H]1[C@@H]3CCC4=CC(=O)C=C[C@]4(C)[C@H]3[C@@H](O)C[C@@]12C
active: [1] 0.0827 µM | [6] 17.1 µM
not listed: [4] | [9]
inactive: all other assays above

CC(=O)OC1C2(C)CCC(C2)C1(C)C (stereo not given)
not listed: [5]
inactive: all other assays above

CCCCCC/C=C/C=O
not listed: [6] | [9]
inactive: all other assays above

CC(C)(C)c1ccc(N)cc1
not listed: [8] | [9]
inactive: all other assays above

C[C@]12CCC(=O)C=C1CC[C@@H]1[C@@H]2C(=O)C[C@@]2(C)[C@H]1CC[C@]2(O)C(=O)CO
not listed: [5] | [6]
inactive: all other assays above

C=C(C)CCO
not listed: [4] | [5]
inactive: all other assays above

C=C(C)C(=O)OCCO
not listed: [4]
inactive: all other assays above

O=C1CCCC1
not listed: [2] | [4] | [9]
inactive: all other assays above

CCOC(=O)CC(C(C)=O)C(C)=O
inactive: [1] | [2] | [4] | [7] | [8]

O=C1CCC(=O)N1Cl
not listed: [2] | [7]
inactive: all other assays above

CC(C)c1ccc(C=O)cc1
not listed: [2]
inactive: all other assays above

CC1(C)[C@H]2CC[C@]1(C)C(=O)C2
not listed: [3] | [4] | [6]
inactive: all other assays above

CC(C)c1ccc(C#N)cc1
inactive: [1] | [2] | [8]

NNC(=O)c1cccc(C(=O)NN)c1
not listed: [2] | [4] | [6]
inactive: all other assays above

CCN(CC)c1ccc(C(=O)c2ccccc2C(=O)O)c(O)c1
not listed: [3] | [6] | [8]
inactive: all other assays above

NC(CO)(CO)CO
not listed: [2]
inactive: all other assays above

CCC(CO)CO
not listed: [2] | [9]
inactive: all other assays above

CC(C)(C)c1n[nH]c(=O)n(N)c1=O
inactive: [1] | [3] | [9] | [7] | [8]

CCOC(=O)c1ccc(N(C)C)cc1
not listed: [2] | [7] | [9]
inactive: all other assays above

CCc1nccnc1C
not listed: [2]
inactive: all other assays above

CC(C)CCCCCOC(=O)CCS
inactive: [1] | [3] | [4] | [5] | [7]

CCC(=O)Oc1ccc(/C(CC)=C(\CC)c2ccc(OC(=O)CC)cc2)cc1
active: [6] 26.1 µM | [8] 26.9 µM
inactive: [1] | [3] | [9] | [7]

CC(=O)Nc1nnc(S(N)(=O)=O)s1
inactive: [1] | [3] | [9] | [5] | [7]

CC(C)(Oc1ccc(C2CC2(Cl)Cl)cc1)C(=O)O (stereo not given)
not listed: [3] | [4] | [6]
inactive: all other assays above

CC(=O)c1ccc2c(c1)CCCC2
inactive: [1] | [3] | [5] | [7] | [8]

C[Si](C)O[Si](C)(C)O[Si](C)(C)O[Si](C)C
inactive: [1] | [3] | [9] | [6] | [7]

CC(C)CC(O)Cc1ccccc1 (stereo not given)
not listed: [3] | [6] | [7]
inactive: all other assays above

O=C(O)CCCCCCCCCC(=O)O
not listed: [2] | [4] | [5]
inactive: all other assays above

CC1=NC(C)OC1C (stereo not given)
not listed: [2] | [9]
inactive: all other assays above

O=C(c1ccc(O)cc1)c1ccc(O)cc1O
not listed: [3] | [4]
inactive: all other assays above

C=CC(C)(CCC=C(C)C)OC(=O)C(C)C (stereo not given)
inactive: [1] | [2] | [9] | [6] | [7]

CCCCC(CC)COC(=O)c1ccccc1O (stereo not given)
not listed: [3]
inactive: all other assays above

O=C(Oc1ccccc1)c1ccc2ccccc2c1O
not listed: [2] | [5] | [7]
inactive: all other assays above

C=CC=CC=CCCCCC
not listed: [3]
inactive: all other assays above

CNC(=S)N(C)C
inactive: [1] | [3] | [4] | [7] | [8]

CC(C)c1ccc2cc(C(C)C)ccc2c1
not listed: [2] | [5]
inactive: all other assays above

NC(=O)NNC(N)=O
not listed: [3] | [9]
inactive: all other assays above

CCCCCCCC[N+](C)(CCCCCCCC)CCCCCCCC
inactive: [1] | [2] | [5] | [8]

CC(=O)OC(C)C
not listed: [3] | [4] | [5]
inactive: all other assays above

COc1ccc2nc(N)sc2c1
not listed: [3] | [7]
inactive: all other assays above

COC(=O)/C=C\C(=O)O
not listed: [2] | [5] | [6]
inactive: all other assays above

COCCOCCOCCOCCOC
not listed: [2] | [5] | [6]
inactive: all other assays above

Cc1cc(C)c(C(=O)O)c(C)c1
inactive: [1] | [3] | [9] | [5] | [7]

FC(F)(F)C(=NOCC1OCCO1)c1ccc(Cl)cc1
active: [6] 100 µM
not listed: [2] | [4]
inactive: all other assays above

CC(C)C1=CC2=CC[C@@H]3[C@](C)(CCC[C@@]3(C)C(=O)O)[C@H]2CC1
active: [2] 26.8 µM | [6] 111 µM
not listed: [3] | [5]
inactive: all other assays above

C=C(C)[C@@H]1CCC2=CCC[C@@H](C)[C@]2(C)C1
not listed: [2] | [4]
inactive: all other assays above

CC1(C)S[C@@H]2[C@H](NC(=O)COc3ccccc3)C(=O)N2[C@H]1C(=O)O
inactive: [1] | [2] | [7] | [8]
